From PubChem BioAssay AID1259415 (National Center for Advancing Translational Sciences (NCATS), 2018)
Out of some 410,000 compounds screened, about 18,000 (4.4%) were called active. About 7% were inconclusive and are not listed. Shown is part of a subset that was picked to be rich in actives. Values without a mark were called inactive. No stated cut-off is given here; in the data, active means activity change below about -60%; inconclusive means no clear call, values can overlap the other calls; inactive means above about -39%.

Experiment: qHTS Assay for inhibitors of the human cytomegalovirus (HCMV)
Conditions: HFF cells, HCMV-luciferase reporter, 72 h; at 57.5 µM; active compounds read low
Method in brief: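 Human foreskin fibroblasts infected with luciferase-reporter HCMV at MOI 1 PFU/cell, compounds at two doses. Luciferase measured 72 h post infection; normalized to buffer-only basal and Salinomycin (10uM) controls.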
On the % scale 0 is the no-effect control and ±100 the full control effect.

| SMILES | activity change, negative = inhibition |
| --- | --- |
| CN(C(=O)CC(NC(=O)c1ccccc1)(c1ccccc1)c1ccccc1)c1ccccc1 | -66.2% (active) |
| CCCn1c(N)c(C(=O)CSc2nc3ccccc3c(=O)n2-c2ccc(OC)cc2)c(=O)[nH]c1=O | -29.3% |
| Cc1noc(C)c1S(=O)(=O)N(C)C[C@H]1Oc2c(NC(=O)Nc3ccc4c(c3)OCO4)cccc2C(=O)N([C@H](C)CO)C[C@@H]1C | 22.1% |
| COc1cc(Cl)c(C)cc1NC(=O)COC(=O)c1cc(SC)ccc1Cl | 4.92% |
| O=C(NCC(c1cccnc1)N1CCc2ccccc21)c1cccc(C(F)(F)F)c1 (stereo unspecified) | -36.7% |
| CCOc1cc2[nH]c(=S)n(CCN3CCCCC3C)c(=O)c2cc1OCC (stereo unspecified) | 0.001% |
| Cc1cc(NC(=O)COn2nnc3ccccc32)no1 | 29.8% |
| CNc1nc2cnc(-c3ccsc3)cc2n1Cc1ccccc1 | 12.4% |
| CCOc1ccc(CNCCSc2nnnn2C)cc1 | -12.8% |
| C#CCOc1ccc(C2CC(=O)Nc3c2c(C)nn3-c2nc(C)cc(C)n2)cc1 (stereo unspecified) | -10.8% |
| CN(C)CCCNC(=O)/C=C/c1ccc(OCc2c(F)cccc2Cl)cc1 | -62.7% (active) |
| CC(C)c1ccc(-c2noc(C3CCCN(S(C)(=O)=O)C3)n2)cc1 (stereo unspecified) | -15.2% |
| CC(C)Nc1ncnc2c1ncn2[C@H]1CN(Cc2ccncc2)C[C@@H](CO)O1 | 23.6% |
| CC[C@]12c3[nH]c4cc(CCC(=O)N(C)C)ccc4c3CCN1C(=O)[C@@H](CC(=O)NCCCN(C)C)C[C@@H]2C(=O)N1CCN(C(=O)c2ccco2)CC1 | -18.4% |
| Cc1ccc(NC(=O)C(Cc2ccccc2)NS(=O)(=O)c2ccc3c(c2)oc(=O)n3C)cc1C (stereo unspecified) | 1.25% |
| Cc1cc(N2CCN(c3ccc(F)cc3)CC2)n2ncnc2n1 | -22.6% |
| CCN(C(=O)c1cc([N+](=O)[O-])ccc1NCc1cccnc1)c1ccccc1 | -61.2% (active) |
| COC(=O)CCNc1ccc2c(c1)OCCO2 | -79.1% (active) |
| Cc1ccc(NC(=O)COC(=O)C2CC2)cc1S(=O)(=O)N1CCOCC1 | -3.87% |
| CCc1nc2c(cnn2-c2ccc(C)cc2)c(=O)n1-c1ccc(C)cc1 | -37.2% |
| Brc1ccc2c(c1)NC(c1cccnc1)=NC(c1ccccc1)=N2 | 21.9% |

| SMILES | activity change, negative = inhibition |
| --- | --- |
| COC(=O)c1ccc2nc(-c3ccc(OC)c(OC)c3)c(Cc3ccccc3)n2c1 | 33.9% |
| CC(C)[C@H]1COCCS(=O)(=O)N1Cc1ccccc1-c1cccc2c1sc1ccccc12 | -19% |
| CCOC(=O)C1CCN(C(=O)CSc2c3c(nc4ccc(Cl)cc24)CCCC3)CC1 | 92.3% |
| C/C(=N\NC(=O)CNc1cccc2ccccc12)c1ccc(Br)s1 | 21.2% |
| CN1CCN(Cc2nc3cc(NC(=O)COc4ccc([N+](=O)[O-])cc4)ccc3n2C)CC1 | 18.6% |
| Cc1ccccc1NC(=O)C1CCCN(C(=O)NCc2ccccc2)C1 (stereo unspecified) | -18.4% |
| COC(=O)c1ccc(NC(=O)CCc2c(C)nc3c(c(C)nn3-c3ccc(C)cc3)c2C)cc1 | -19.7% |
| CCn1cc(C(=O)NCc2ccc(C)cc2)c(=O)c2cc(S(=O)(=O)N3CCc4ccccc4C3)ccc21 | 7.01% |
| CC1Cc2ccccc2N1CC(=O)Nc1ccc(S(N)(=O)=O)cc1 (stereo unspecified) | -32.9% |
| Cc1c(Br)c([N+](=O)[O-])nn1CC(=O)Nc1sc2c(c1C(=O)OC(C)C)CCC(C)C2 (stereo unspecified) | 9.26% |
| Cc1ccc(S(=O)(=O)Nc2ccc3ncccc3c2)cc1 | -97.8% (active) |
| CCOc1ccc(CC(=O)NCCc2csc3nc(-c4ccccc4F)nn23)cc1 | -0.0376% |
| COc1ccc(C)cc1N(CC(=O)NC(C)c1ccccc1)S(C)(=O)=O (stereo unspecified) | -5.84% |
| Cc1ccc(C)c(N2CCN(Cc3nnc(-c4ccccc4)o3)CC2)c1 | 27.7% |
| O=C(Nc1ccccc1Cl)N1CCC(CN2CCCC2)CC1 | 37.3% |
| Cc1ccc(SCC(=O)Nc2ccc3oc(-c4ccccc4C)nc3c2)cc1 | 73.5% |
| CCC(=O)Nc1ccc(C(=O)CSc2nnc(CNc3ccc(Cl)cc3)o2)cc1OC | -87.9% (active) |
| CCS(=O)(=O)n1nc(-c2ccccc2)nc1SCc1ccccc1 | 138% |
| COc1ccc2c(c1)c(N1CCCC1=O)c(C(=O)Nc1ccc(OC)c(Cl)c1)n2C | -18.9% |
| O=C(N/C(=C\c1ccc([N+](=O)[O-])cc1)C(=O)N1CCCCC1)c1ccco1 | -3.57% |
